Laboratory results from PubChem BioAssay (EPA / NIEHS).
Activity calls are given as the source filed them. The calls were made as follows: active = hit-call score of the fitted dose curve at least 0.9, where 1 is the maximum; inactive = score below 0.9.

Tests used:
[1] = read-out: Interleukin-1 alpha (IL1a), IL1A (gene 3552); experiment: BSK_KF3CT_IL1a: BioMAP Diversity Plus: KF3CT Assay for Interleukin-1 alpha (IL1a) Biomarker Activity (AID 2283070); conditions: primary human keratinocytes with fibroblasts; actives raise or lower the signal
In short: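 Readout is IL-1a level by ELISA, compared bidirectionally with DMSO as baseline. Cells: human keratinocytes co-cultured with foreskin fibroblasts, harvested 24 h post-dose.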

[2] = read-out: TIMP metallopeptidase inhibitor 2 (TIMP2), TIMP2 (gene 7077); experiment: BSK_KF3CT_TIMP2: BioMAP Diversity Plus: KF3CT Assay for TIMP metallopeptidase inhibitor 2 (TIMP2) Biomarker Activity (AID 2283071); conditions: primary human keratinocytes with fibroblasts; actives raise or lower the signal
In short: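 Measurements come from ELISA detection of TIMP-2 at 24 hours in a dosed human keratinocyte and foreskin fibroblast co-culture. DMSO serves as negative control and baseline.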

[3] = read-out: Matrix Metallopeptidase 9 (MMP9), MMP9 (gene 4318); experiment: BSK_KF3CT_MMP9: BioMAP Diversity Plus: KF3CT Assay for Matrix Metallopeptidase 9 (MMP9) Biomarker Activity (AID 2283074); conditions: primary human keratinocytes with fibroblasts; actives raise or lower the signal
In short: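 Values come from bidirectional fitting relative to DMSO of MMP-9 levels, which were measured by ELISA. Measurements were taken 24 h after chemical dosing of a keratinocyte and foreskin fibroblast co-culture.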

[4] = read-out: urokinase plasminogen activator (uPA), PLAU (gene 5328); experiment: BSK_KF3CT_uPA: BioMAP Diversity Plus: KF3CT Assay for urokinase plasminogen activator (uPA) Biomarker Activity (AID 2283075); conditions: primary human keratinocytes with fibroblasts; actives raise or lower the signal
In short: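 Values derive from bidirectional fitting against DMSO controls. Keratinocyte/foreskin fibroblast co-cultures received chemical; 24 h later uPA was detected by ELISA, with SRB total-protein staining in parallel wells for overt cytotoxicity.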

[5] = read-out: E-selectin (Homo sapiens) (UniProt P16581); experiment: BSK_LPS_Eselectin: BioMAP Diversity Plus: LPS Assay for Eselectin Biomarker Activity (AID 2283077); conditions: primary human HUVEC with PBMC; actives raise or lower the signal
In short: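 ELISA readout of E-selectin, 24 h post-dose, HUVEC + PBMC co-culture (LPS system). Gain or loss of signal vs DMSO baseline, bidirectional fit.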

[6] = read-out: Interleukin-8 (IL8), CXCL8 (gene 3576); experiment: BSK_LPS_IL8: BioMAP Diversity Plus: LPS Assay for Interleukin-8 (IL8) Biomarker Activity (AID 2283078); conditions: primary human HUVEC with PBMC; actives raise or lower the signal
In short: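 HUVEC + PBMC co-culture, LPS-activated; test chemicals dosed, IL-8 read by ELISA at 24 h. Bidirectional curve fit vs DMSO baseline (gain or loss of signal).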

[7] = BSK_LPS_SRB: Viability Assessment in the BioMAP Diversity Plus: LPS Assay (AID 2283079); conditions: primary human HUVEC with PBMC;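 also: total protein by sulforhodamine B absorbance as a cytotoxicity measure; measured one day after compound addition; fitted in both directions against DMSO so loss or gain of signal counts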
In short: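 HUVEC + PBMC co-culture, LPS-stimulated; compound 24 h. 10% TCA fix, 0.1% SRB stain, A560. Bidirectional fit vs DMSO.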

[8] = read-out: Interleukin-1 alpha (IL1a), IL1A (gene 3552); experiment: BSK_LPS_IL1a: BioMAP Diversity Plus: LPS Assay for Interleukin-1 alpha (IL1a) Biomarker Activity (AID 2283080); conditions: primary human HUVEC with PBMC; actives raise or lower the signal
In short: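 HUVEC/PBMC co-culture, LPS system; 24 h after dosing; IL-1a by ELISA; gain or loss of signal fitted bidirectionally vs DMSO baseline.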

[9] = read-out: Monocyte Chemoattractant Protein-1 (MCP1), CCL2 (gene 6347); experiment: BSK_LPS_MCP1: BioMAP Diversity Plus: LPS Assay for Monocyte Chemoattractant Protein-1 (MCP1) Biomarker Activity (AID 2283081); conditions: primary human HUVEC with PBMC; actives raise or lower the signal
In short: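 ELISA read-out of MCP-1 after 24 h chemical dosing of a human umbilical vein endothelial cell/peripheral blood mononuclear cell co-culture stimulated with LPS. Gain or loss of signal fitted relative to DMSO controls.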

[10] = BSK_LPS_PGE2: BioMAP Diversity Plus: LPS Assay for Prostaglandin E2 (PGE2) Biomarker Activity (AID 2283082); conditions: primary human HUVEC with PBMC; actives raise or lower the signal
In short: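 Primary human endothelial cells and blood mononuclear cells, co-cultured with LPS, receive test chemical; PGE2 ELISA follows at 24 h, with SRB-stained parallel cultures flagging cytotoxicity.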

[11] = read-out: Macrophage colony-stimulating factor (MCSF), CSF1 (gene 1435); experiment: BSK_LPS_MCSF: BioMAP Diversity Plus: LPS Assay for Macrophage colony-stimulating factor (MCSF) Biomarker Activity (AID 2283083); conditions: primary human HUVEC with PBMC; actives raise or lower the signal
In short: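 HUVEC + PBMC co-culture (human primary), 24 h post-dose; M-CSF by ELISA; gain/loss of signal fitted bidirectionally vs DMSO baseline.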

[12] = read-out: Tissue Factor, F3 (gene 2152); experiment: BSK_LPS_TissueFactor: BioMAP Diversity Plus: LPS Assay for Tissue Factor Biomarker Activity (AID 2283084); conditions: primary human HUVEC with PBMC; actives raise or lower the signal
In short: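 HUVEC/PBMC co-culture, LPS-activated; CD142 ELISA read 24 h post-dose; bidirectional curve fit vs DMSO negative control.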

[13] = read-out: Tumor necrosis factor (Homo sapiens) (UniProt P01375); experiment: BSK_LPS_TNFa: BioMAP Diversity Plus: LPS Assay for Tumour Necrosis Factor alpha (TNFa) Biomarker Activity (AID 2283085); conditions: primary human HUVEC with PBMC; actives raise or lower the signal
In short: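 ELISA-based TNFa endpoint in a human endothelial–PBMC co-culture sampled 24 h post-exposure. Curves were fitted in both directions using DMSO as baseline of activity.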

[14] = read-out: Vascular cell adhesion molecule 1 (VCAM1), VCAM1 (gene 7412); experiment: BSK_LPS_VCAM1: BioMAP Diversity Plus: LPS Assay for Vascular cell adhesion molecule 1 (VCAM1) Biomarker Activity (AID 2283086); conditions: primary human HUVEC with PBMC; actives raise or lower the signal
In short: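 Measured by ELISA: VCAM-1 in LPS-activated HUVEC/PBMC co-cultures 24 h after treatment. Values reflect bidirectional fitting with DMSO as baseline.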

CD38, CD38 (gene 952) = experiment: BSK_SAg_CD38: BioMAP Diversity Plus: SAg Assay for CD38 Biomarker Activity (AID 2283087); conditions: primary human HUVEC with PBMC; actives raise or lower the signal
In short: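 Measures CD38 on a human endothelial/PBMC co-culture driven by SEB and TSST-1, 24 h after compound exposure, using ELISA with fluorescence detection; DMSO defines baseline for bidirectional curve fitting.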

CD40, CD40 (gene 958) [15] = experiment: BSK_SAg_CD40: BioMAP Diversity Plus: SAg Assay for CD40 Biomarker Activity (AID 2283088); conditions: primary human HUVEC with PBMC; actives raise or lower the signal
In short: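 HUVEC/PBMC co-culture, 24 h post-dose; CD40 by ELISA, fluorescence intensity; bidirectional fit vs DMSO negative control.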

CD69, CD69 (gene 969) = experiment: BSK_SAg_CD69: BioMAP Diversity Plus: SAg Assay for CD69 Biomarker Activity (AID 2283089); conditions: primary human HUVEC with PBMC; actives raise or lower the signal
In short: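 Primary human vascular co-culture (umbilical vein endothelium with peripheral blood mononuclear cells) exposed to test chemical for 24 h. CD69 levels quantified by fluorescence ELISA; DMSO served as negative control for bidirectional fitting.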

[16] = read-out: Transforming growth factor beta 1 (TGFb1), TGFB1 (gene 7040); experiment: BSK_KF3CT_TGFb1: BioMAP Diversity Plus: KF3CT Assay for Transforming growth factor beta 1 (TGFb1) Biomarker Activity (AID 2283072); conditions: primary human keratinocytes with fibroblasts; actives raise or lower the signal
In short: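 TGF-b1 ELISA on a 24 h dosed co-culture of human keratinocytes and foreskin fibroblasts; cytotoxicity tracked in parallel cultures by SRB staining.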

CD40, CD40 (gene 958) [17] = experiment: BSK_LPS_CD40: BioMAP Diversity Plus: LPS Assay for CD40 Biomarker Activity (AID 2283076); conditions: primary human HUVEC with PBMC; actives raise or lower the signal
In short: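 ELISA readout of CD40 in HUVEC/PBMC co-culture (BSK_LPS system), 24 h post-dosing; bidirectional curve fit, DMSO baseline; parallel SRB total-protein staining for cytotoxicity.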

Measured: outcome

Sequence of Tumor necrosis factor (Homo sapiens) (P01375 whole entry, looked up): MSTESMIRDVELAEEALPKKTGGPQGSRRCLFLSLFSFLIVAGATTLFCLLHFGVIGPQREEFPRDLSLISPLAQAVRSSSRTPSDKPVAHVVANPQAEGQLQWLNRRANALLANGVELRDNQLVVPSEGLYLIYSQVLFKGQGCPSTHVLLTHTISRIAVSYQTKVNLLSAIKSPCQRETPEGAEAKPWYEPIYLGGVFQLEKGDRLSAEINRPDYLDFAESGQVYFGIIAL
Sequence of E-selectin (Homo sapiens) (P16581 whole entry, looked up): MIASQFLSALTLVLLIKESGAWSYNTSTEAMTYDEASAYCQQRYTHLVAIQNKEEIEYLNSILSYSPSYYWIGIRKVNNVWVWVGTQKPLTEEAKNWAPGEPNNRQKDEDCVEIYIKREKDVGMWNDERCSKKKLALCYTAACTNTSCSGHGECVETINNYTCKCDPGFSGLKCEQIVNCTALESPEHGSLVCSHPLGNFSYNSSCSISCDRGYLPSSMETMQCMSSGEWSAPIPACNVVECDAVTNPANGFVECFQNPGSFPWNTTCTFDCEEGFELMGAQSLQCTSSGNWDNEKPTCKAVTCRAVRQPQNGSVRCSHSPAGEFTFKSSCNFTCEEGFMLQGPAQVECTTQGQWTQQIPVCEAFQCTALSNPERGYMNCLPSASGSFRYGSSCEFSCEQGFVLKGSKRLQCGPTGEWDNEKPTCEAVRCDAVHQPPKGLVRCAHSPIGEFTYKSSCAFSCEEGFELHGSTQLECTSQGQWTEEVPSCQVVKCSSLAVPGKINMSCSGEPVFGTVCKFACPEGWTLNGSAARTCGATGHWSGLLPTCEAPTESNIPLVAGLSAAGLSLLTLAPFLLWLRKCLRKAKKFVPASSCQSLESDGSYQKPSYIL

FC(F)(F)C(F)(C(F)(F)F)C(F)(F)C(F)(F)CC1CO1 (stereo not drawn)
not listed: [16] | CD40, CD40 (gene 958) [17]
inactive: all other assays above

CCOS(=O)(=O)OCC
not listed: CD40, CD40 (gene 958) [17]
inactive: all other assays above

OCC(F)(F)OC(F)(F)C(F)(F)OC(F)(F)CO
not listed: [16]
inactive: all other assays above
